Results on 32 molecules are retold here after ChEMBL document CHEMBL3433997, “St. Jude Leishmania screening dataset” (2016).

Each structure is given as a SMILES string.

What all share (format): functional
Test [1] deals with Solute carrier family 2, facilitated glucose transporter member 1 (Homo sapiens) (UniProt P11166). Description: ST_JUDE_LEISH: Cytotoxicity at 2uM final concentration against transgenic Leishmania Mexicana promastigotes LmGLUT1 that are glucose transport deficient and complemented with the human glucose transporter GLUT1. Activity is measured by DNA content using SYBR green in vitro.
Sequence of Solute carrier family 2, facilitated glucose transporter member 1 (Homo sapiens) (P11166 whole entry): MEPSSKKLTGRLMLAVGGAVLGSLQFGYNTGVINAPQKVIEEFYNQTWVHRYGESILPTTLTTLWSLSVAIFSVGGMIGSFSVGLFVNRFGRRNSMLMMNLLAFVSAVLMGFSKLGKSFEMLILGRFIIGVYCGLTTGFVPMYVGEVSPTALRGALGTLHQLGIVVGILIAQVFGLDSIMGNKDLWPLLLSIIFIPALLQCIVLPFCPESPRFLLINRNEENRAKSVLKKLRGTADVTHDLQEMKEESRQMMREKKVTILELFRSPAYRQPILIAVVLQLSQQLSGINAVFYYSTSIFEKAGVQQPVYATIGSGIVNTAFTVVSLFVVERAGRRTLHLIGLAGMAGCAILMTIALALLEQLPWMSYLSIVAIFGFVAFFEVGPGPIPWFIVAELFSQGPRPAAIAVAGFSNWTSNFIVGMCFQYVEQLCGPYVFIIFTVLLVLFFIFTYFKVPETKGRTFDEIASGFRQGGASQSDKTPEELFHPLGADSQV

The target of test [2] is Hexose transporter 1 (Plasmodium falciparum) (UniProt O97467). Description: ST_JUDE_LEISH: Cytotoxicity at 2uM final concentration against transgenic Leishmania Mexicana promastigotes LmPfHT that are glucose transport deficient and complemented with the Plasmodium falciparum hexose transporter. Activity is measured by DNA content using SYBR green in vitro.
In test [3] the target is Glucose transporter (Leishmania mexicana) (UniProt O61059). The test is described as follows: ST_JUDE_LEISH: Cytotoxicity at 2uM final concentration against transgenic Leishmania Mexicana promastigotes LmGT2 that are glucose transport deficient and complemented with the L. Mexicana glucose transporter 2. Activity is measured by DNA content using SYBR green in vitro.

On to `COc1ccc2nc(C)cc(Nc3ccc(Oc4ccc(Cl)c5ccccc45)c(Cl)c3)c2c1`, for which the inhibition amounted to 12.8% in test [1], 10.2% in test [2] and 5.43% in test [3].

As for `Cc1cc(C2NC(=O)c3ccccc3N2)c(C)n1-c1ccc2c(c1)OCO2` (stereo unspecified), the results for the inhibition in test [1], in test [2] and in test [3] were 4.98%, 3.59% and 4.51%, respectively.

Take `COC(=O)c1cccc(CNCc2ccc(-c3ccc(-c4nc5cc(F)ccc5[nH]4)cc3)cc2)c1`: the inhibition in test [1] came to 13%; in test [2], 6.26%; in test [3], 4.98%.

For `O=C(Nc1ccc2c(c1)OCO2)c1cc(-c2cccnc2)cnc1NCc1ccc2c(c1)OCO2`, the inhibition in test [1] is 0.99%; in test [2], 0.19%; in test [3], 2.1%.

For `CC(C)COc1ccc(Cl)cc1Cc1nc(-c2nc3ccc(CN4CCCCC4)cc3[nH]2)co1`, the inhibition in test [1] was determined as 4.83%; in test [2] it was 3.69%; in test [3] it was 2.91%.

As to `COc1ccc(NC(=O)C2CCN(CCCCCNC(=O)/C=C/c3ccc(Cl)c(Cl)c3)CC2)cc1`, the inhibition in test [1] was determined as 2.19%; in test [2], 2.22%; in test [3] it was 2.85%.

As to `Cc1cccc2nc(-c3ccc(-c4cccc(CN5CCC(CO)CC5)c4)s3)[nH]c12`, the inhibition is 1.48% in test [1], 0.4% in test [2] and 1.75% in test [3].

In the case of `O=C(Nc1cccc(-c2nn3ccccc3c2-c2ccnc(Nc3cccc(F)c3)n2)c1)c1c(F)ccc(F)c1F`, the inhibition in test [1] is 6.01%; in test [2], 9.13%; in test [3], 5.56%.

On to `Cc1ccc(-c2cncc(-c3cc(NC4CCN(Cc5ccccc5)CC4)nc(-c4ccccc4)n3)c2)cc1`, for which the values for the inhibition in test [1], in test [2] and in test [3] were 2.11%, 2.36% and 1.96%, respectively.

For the molecule `COc1cc(Cc2cnc(N)nc2N)ccc1OCc1csc(-c2ccc(Cl)cc2)n1`, the results for the inhibition in test [1], in test [2] and in test [3] were 10%, 11.7% and 9.8%, respectively.

Turning to `Oc1ccc2nc(NCCCc3ccccc3)nc(NCCCc3ccccc3)c2c1`, the inhibition in test [1] is 28.4%; in test [2], 20.7%; in test [3] it was 11.1%.

As for `Clc1ccc2c(NCc3ccc4c(c3)OCO4)ccnc2c1`, the values for the inhibition in test [1], in test [2] and in test [3] were 6%, 8.03% and 4.15%, respectively.

On to `CCCCCCNc1cc(C)nc(NC(=N)Nc2cccc(C(F)(F)F)c2)n1`, for which the inhibition in test [1] was determined as 1.36%; in test [2], 3.48%; in test [3], 4.89%.

On to `O=c1cc(NCCCNCc2cc(Cl)cc(Cl)c2OCc2ccccc2)[nH]c2ccccc12`, for which the inhibition in test [1] was 5.54%; in test [2], 2.83%; in test [3], 4.41%.

Take `C=CCOC(=O)N1CCC(CNCc2cccc(-c3cccc(-c4nc5cccc(C)c5[nH]4)c3)c2)C1` (stereo unspecified): the values for the inhibition in test [1], in test [2] and in test [3] were 3.47%, 1.88% and 7.29%, respectively.

With `CN=c1nc(NN=Cc2ccccc2Cl)[nH]c(=Nc2cccc(C(F)(F)F)c2)[nH]1`, the figures for the inhibition in test [1], in test [2] and in test [3] were 8.53%, 8.1% and 4.76%, respectively.

For `O=C(NCC1CCC(CNCCCc2ccccc2)CC1)Nc1ccc(Cl)c(Cl)c1` (stereo unspecified), the inhibition in test [1] is 1.76%; in test [2], 0.18%; in test [3] it was 0.92%.

With `CC(C)(C)NC(=O)COC(=O)c1c2c(nc3ccccc13)C(=Cc1ccc3c(c1)OCO3)CCC2`, the inhibition was determined as 1.65% in test [1], 1.17% in test [2] and 0.48% in test [3].

`CCCCc1ccc(C(=O)Nc2ccc3nc(N4CCN(C)CC4)cc(C)c3c2)cc1`: the inhibition in test [1] came to 2.19%; in test [2], 3.48%; in test [3], 3.48%.

With `CN1CCN(CCCN(Cc2cccc(-c3cccc(CNC4CCCC4)c3)c2)C(=O)CCC2CCCC2)CC1`, the values for the inhibition in test [1], in test [2] and in test [3] were -0.12%, -0.45% and 0.45%, respectively.

For `Cc1cnc2ccc(NS(=O)(=O)c3sc4ccc(Cl)cc4c3C)cc2c1N1CCNCC1`, the inhibition in test [1] is 3.23%; in test [2] it was 4.04%; in test [3] it was -0.02%.

Consider `CCc1ccc(NC(=O)c2cccc(CN3CCCN(CC4CCCCC4)CC3)c2)cc1`, for which the inhibition in test [1] is 1.02%; in test [2], 1.36%; in test [3], -2.12%.

Take `CC(=O)c1ccc2c(c1)C(NC(=O)c1cccc(Cl)c1Cl)C(CO)C(C)(C)O2` (stereo unspecified): the figures for the inhibition in test [1], in test [2] and in test [3] were 1.76%, 3.84% and -1.69%, respectively.

For the molecule `Cc1sc2cc(Cl)cc(Cl)c2c1S(=O)(=O)Nc1ccc2nccc(N3CCNCC3)c2c1`, the inhibition in test [1] is -1.42%; in test [2], -0.22%; in test [3], -0.24%.

For the molecule `CCN(CC)Cc1cccc(-c2cc3c(-c4ccc(C(=O)O)c(C(C)C)c4)ccnc3[nH]2)c1OC`, the figures for the inhibition in test [1], in test [2] and in test [3] were 12%, 8.43% and 7.3%, respectively.

On to `CC(=O)c1ccc(Nc2c(C(N)=O)cnc3cc(-c4c(C)noc4C)ccc23)cc1`, for which the results for the inhibition in test [1], in test [2] and in test [3] were 8.14%, 6.39% and 5.76%, respectively.

Consider `c1ccc2[nH]c(-c3ccc(-c4ccc(CN5CCCCC5)cc4)cc3)nc2c1`, for which the inhibition came to 18.2% in test [1], 12.9% in test [2] and 10.6% in test [3].

Take `COc1ccc2nccc([C@@H](O)CN3CCC(NCCNc4cccc(F)c4)CC3)c2c1`: the values for the inhibition in test [1], in test [2] and in test [3] were 6.07%, 11.1% and 0.95%, respectively.

Turning to `O=C(c1ccc(Cl)c(Cl)c1)N1CCc2c([nH]c3ccccc23)C1CN1CCCC1` (stereo unspecified), the figures for the inhibition in test [1], in test [2] and in test [3] were 4.26%, 5.06% and 3.77%, respectively.

Take `CN1CCN(c2ccc(Cl)cc2NC(=O)C2COc3ccccc3O2)CC1` (stereo unspecified): the inhibition is 0.88% in test [1], 1.77% in test [2] and -1.34% in test [3].

For `C=C1C(C(=O)OCC)=CN(CC)c2cc(O[C@H]3CCN(C(=O)OC(C)(C)C)C3)ccc21`, the inhibition in test [1] was 2.71%; in test [2], 2.53%; in test [3], -2.32%.

In the case of `CCN(CC)c1ccc(C(c2ccc(N(CC)CC)cc2)c2ccc([N+](=O)[O-])cc2)cc1`, the inhibition in test [1] was 15.3%; in test [2] it was 10.4%; in test [3], 8.28%.

The inhibition is the relative decrease from the control value, in per cent.
